Screening data from PubChem BioAssay.
RECQ1 inh-1: blocks DNA unwinding by human RECQ1; AID 2549; Potency, µM (top dose mostly 57.3 µM), for inactives: at the highest dose activity, negative = inhibition, usual class: inhibitors; P46063; 240,000 compounds, 0.54% hits; RECQ1 DNA unwinding, red fluorescence kinetic read;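 further: plate controls were vehicle for no effect and no enzyme for full effect; nearly all actives have a fitted effect of over 30% in size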
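50 nM RECQ1T1 preincubated 15 min with compound in Tris pH 8.0 buffer with MgCl2, DTT, Tween-20 and 2.5 ug/ml poly(dI-dC); started with 200 nM TAMRA/BHQ-2 forked duplex and 2 mM ATP. Unwinding read as fluorescence (525/598 nm), two reads 2 h apart.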
BLM helicase inh: inhibitors of human Bloom syndrome helicase BLM; Potency, µM (series often up to 56.1 µM), for the others: at the highest dose activity change, negative = inhibition, most hits filed as inhibitors; P54132; recombinant BLM DNA unwinding, fluorescence dequenching; AID 2528; 350,000 compounds, 0.2% hits;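 further: plate controls were vehicle for no effect and no enzyme for full effect; nearly all actives have a fitted effect of over 35% in size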
KAT2A inh: blocks human GCN5L2 histone acetyltransferase; GCN5L2 HAT assay, ThioGlo1 CoA-SH fluorescence; Potency, µM (top dose mostly 58.9 µM), inactives show at the highest dose activity change, negative = inhibition, actives largely listed as inhibitors; 390,000 compounds, 0.21% hits; AID 504327; further: on the % scale 0 is the no-effect control and ±100 the full control effect
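Compounds, pin-transferred from DMSO stocks, meet 20nM GCN5L2 for 15 min before the reaction begins with H3(1-25) peptide (75uM) and acetyl-CoA (70uM). Thiol-reactive ThioGlo1 reports CoA release over 20 min at room temperature.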
WRN inhibitor: blocks human WRN helicase; Q14191; WRN helicase unwinding, fluorescent forked duplex, kinetic; Potency, µM (series often up to 114 µM), for inactives: top-dose activity change, negative = inhibition, most hits filed as inhibitors; 360,000 compounds, 0.46% hits; further: on the % scale 0 is the no-effect control and ±100 the full control effect; nearly all actives have a fitted effect of over 55% in size
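Kinetic fluorescence helicase assay: unwinding of a quenched forked DNA duplex (100 nM final) with 2 mM ATP final raises red fluorescence (525/598 nm). Compounds sat 15 min at room temperature with 20 nM WRN beforehand.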
APE1 inh: inhibitors of human APE1 endonuclease | P27695 | recombinant APE1, TAMRA/BHQ-2 abasic DNA cleavage fluorescence | 350,000 compounds, 0.35% hits | Potency, µM (highest dose often 65.8 µM), inactives show at the top dose activity change, negative = inhibition, actives largely listed as inhibitors;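 further: plate controls were vehicle for no effect and reference inhibitor for full effect; nearly all actives have a fitted effect of over 55% in size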
Target sequence (P27695 whole entry, looked up): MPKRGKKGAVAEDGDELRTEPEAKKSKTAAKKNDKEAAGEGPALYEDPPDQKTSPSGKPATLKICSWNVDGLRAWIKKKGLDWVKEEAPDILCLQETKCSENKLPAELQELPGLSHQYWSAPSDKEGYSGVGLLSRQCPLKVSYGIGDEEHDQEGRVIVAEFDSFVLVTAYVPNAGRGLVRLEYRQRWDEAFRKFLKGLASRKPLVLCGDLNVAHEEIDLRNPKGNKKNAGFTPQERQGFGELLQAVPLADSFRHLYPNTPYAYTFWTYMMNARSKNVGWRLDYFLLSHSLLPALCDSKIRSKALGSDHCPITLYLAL
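Incision of a quenched TAMRA/BHQ-2 THF abasic-site duplex (50 nM) by 0.75 nM APE1, after 15 min compound preincubation, measured as fluorescence increase over three 60 s reads. Values normalized to buffer, DMSO and NSC13755 control wells.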
ERG-DNA inh: ERG Ets/DNA interaction inhibition; P11308; fluorescence polarization, His-ERG Ets domain / labelled DNA; 370,000 compounds, 0.028% hits; Potency, µM (doses to about 76.9 µM), without a hit: at the top dose FP activity, negative = inhibition, actives largely listed as inhibitors; active means well fitted inhibition curve with a large enough effect in the polarisation, with a control signal flat; inconclusive means small, poorly fitted or top-dose-only effect, or effect the other way, or a change in a side signal; inactive means no such curve, though single readings can be large or run the other way; the % refers to the polarisation;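 further: polarization taken with two DNA probes labelled with fluorescein and Texas red; % of control where 0% means no effect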
Target sequence (P11308 whole entry, looked up, the tested form may be a part): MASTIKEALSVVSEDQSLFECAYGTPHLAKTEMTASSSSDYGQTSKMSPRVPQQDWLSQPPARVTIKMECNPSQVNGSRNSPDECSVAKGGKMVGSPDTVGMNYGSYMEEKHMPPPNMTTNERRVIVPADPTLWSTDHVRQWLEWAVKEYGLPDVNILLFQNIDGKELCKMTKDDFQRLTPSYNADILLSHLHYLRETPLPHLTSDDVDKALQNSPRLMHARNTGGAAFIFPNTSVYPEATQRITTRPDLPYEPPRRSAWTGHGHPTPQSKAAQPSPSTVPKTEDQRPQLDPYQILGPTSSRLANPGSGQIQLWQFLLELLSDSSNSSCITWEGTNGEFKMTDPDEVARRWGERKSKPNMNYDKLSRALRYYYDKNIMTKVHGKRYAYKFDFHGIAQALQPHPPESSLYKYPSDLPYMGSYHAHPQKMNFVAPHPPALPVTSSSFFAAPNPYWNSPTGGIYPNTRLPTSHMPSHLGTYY
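His-tagged ERG Ets domain (1 uM in the protein solution; 300mM KCl, 50mM Tris-HCl, 1mM EDTA, 1mM DTT, pH 7.5) received compound, then a probe mix of 5 nM fluorescein-DNA and 100nM Texas-615-DNA. Fluorescence polarization was read for both dyes.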
RECQ1 inh conf: confirmation of human RECQ1 helicase inhibitors; shares compounds with RECQ1 inh-1; RECQ1 helicase DNA unwinding, fluorescence; Potency, µM (top dose mostly 229 µM), inactives show top-dose activity change, negative = inhibition, usual class: inhibitors; 610 compounds, 28% hits; AID 2708; further: on the % scale 0 is the no-effect control and ±100 the full control effect; nearly all actives have a fitted effect of over 45% in size
RECQ1 ADP FP: displaces ADP in a fluorescence polarization counter-screen for RECQ1 hits; shares compounds with RECQ1 inh-1; ADP fluorescence polarization displacement counterscreen; Potency, µM (series often up to 228 µM), inactives show at the top dose activity change, negative = inhibition, actives largely listed as inhibitors; 530 compounds, 27% hits; further: on the % scale 0 is the no-effect control and ±100 the full control effect; nearly all actives have a fitted effect of over 45% in size
RECQ1 inh-2: confirmation of human RECQ1 helicase inhibitors. shares compounds with RECQ1 inh-1. recombinant RECQ1 DNA unwinding, red fluorescence. AID 504841. 1,100 compounds, 15% hits. Potency, µM (titrated, usually from 119 µM), for the others: at the top dose activity, negative = inhibition, actives largely listed as inhibitors; further: on the % scale 0 is the no-effect control and ±100 the full control effect; nearly all actives have a fitted effect of over 50% in size
The depositor's hits bear a star; ? = inconclusive; / = no result given; [ ] = remark or other dose. Hits are enriched below; roughly 0.88% of the tested compounds scored in any of these assays. Unless noted, the call rests on the fitted dose curve; in most records, active means well fitted curve in the direction sought with a large enough effect; inconclusive means small, poorly fitted or top-dose-only effect, or another doubt; inactive means no such curve, though single readings can be large; an effect the other way counts as inactive or inconclusive. Potency means the concentration at half of the fitted maximal effect.

SMILES	RECQ1 inh-1	BLM helicase inh	KAT2A inh	WRN inhibitor	APE1 inh	ERG-DNA inh	RECQ1 inh-2	others
Cc1c(C(=O)NCc2ccccc2)sc(=O)n1Cc1ccccc1F	/	/	/	8.6%[57.1 µM]	/	/	/
C#CC(C)(CC)NC(=O)Cn1nnc(-c2ccc(OCc3ccccc3F)cc2)n1 (centres undefined)	/	-2.5%	-3.0%	/	/	6.3%	/
CC1CCCCC1NC(=O)COC(=O)c1c2c(nc3ccccc13)/C(=C/c1ccco1)CC2 (centres undefined)	12.6µM*	?	?	?	?	7.8%	?	RECQ1 inh conf=1.0%[114 µM]
O=C1C=CC(=O)N1c1ccc2c(c1)Cc1cc(F)ccc1-2	/	/	/	-19.6%	/	1.2%	/
CCc1nc2ccc(C(=O)Nc3cccc(OCC(=O)N(C)C)c3)cn2c1N(CCC(C)C)CCN(C)C	/	/	/	1.7%	/	/	/
CCCCCOc1ccc(/C=c2\sc3nc(=O)c(-c4ccccc4)nn3c2=O)cc1OC	-16.2%	0.4%	-3.0%	-21.5%	?	2.1%	/
Oc1ccc(Cl)cc1N=Nc1ccccc1	/	-4.6%	-13.8%	-1.4%	6.9%	12.8%	/
C#CCOCCOCCOCCNc1nc(N2CCN(C(=O)CCCCCCCCCCNC(=O)[C@H](CCCCN)n3cc(C)nn3)CC2)nc(N2CCN(C(=O)CCCCCCCCCCNC(=O)[C@@H]([C@H](C)CC)n3cc(CCCCCN)nn3)CC2)n1	/	/	-14.1%	/	?	/	/
Nc1nc2c(c(=O)[nH]1)N(C=O)C(CNc1ccc(C(=O)N[C@@H](CCC(=O)O)C(=O)O)cc1)CN2 (some centres undefined)	/	/	/	/	11.2%[21 µM]	/	/
O=C(/C=C/c1ccco1)N(Cc1ccc(F)cc1)C1CCS(=O)(=O)C1 (centres undefined)	?	-5.4%	-13.3%	-4.1%	12.0%	-3.8%	-4.1%
CN(C)S(=O)(=O)N1CCC(N2CCN(Cc3ccc(F)cc3)C(=O)C2=O)CC1	/	1.3%	4.0%	/	/	-9.0%	/
CC1/C=C/C=C/C=C/C=C/C=C/C=C/C=C/C(OC2OC(C)C(O)C(N)C2O)CC2O[C@@](O)(CC(O)CC(O)C(O)CCC(O)CC(O)CC(=O)OC(C)[C@H](C)C1O)CC(O)C2C(=O)O (some centres undefined)	20µM*	-5.4%	-23.0%	/	-27.3%	/	/	RECQ1 inh conf=?;RECQ1 ADP FP=55.9%
CCOC(=O)C1CCN(S(=O)(=O)c2ccc3c4c(cccc24)C(=O)N3)CC1	-8.9%	-1.1%	-18.3%	1.1%	-5.0%	1.6%	/
O=C1CCCC2=C1C(c1ccc(O)c(O)c1)c1c(ccc3ncccc13)N2 (centres undefined)	11.2µM*	-10.3%	?	-18.3%[11.6 µM]	10µM*	-9.2%	?	RECQ1 inh conf=?;RECQ1 ADP FP=?
Cc1ccc(C(=O)c2c(C)oc3c2C(=O)C(=O)c2ccccc2-3)cc1	?	-6.6%	-5.4%	-35.2%	-4.7%	-0.8%	56.2µM*
CC1(C)S[C@@H]2[C@H](NC(=O)Cc3ccccc3)C(=O)N2[C@H]1C(=O)O (tested in a mixture with another compound)	/	/	/	/	-1.3%	/	/
Cc1ccc(C(=O)c2cc([N+](=O)[O-])ccc2N2CCCCC2)c(C)c1	1.58µM*	-4.5%	-7.1%	-4.2%	2.0%	-6.5%	-13.8%
CCNc1ccc2c(Cl)cc(=O)oc2c1	35.5µM*	0.3%	-6.2%	0.4%	-3.8%	-5.8%	-38.2%
CC1(C(=O)O)CCC2(C)CCC3(C)C(=CC(=O)C4C5(C)CCC(O)C(C)(C)C5CCC43C)C2C1 (centres undefined)	/	1.1%	-18.6%	/	/	/	/
CCN(CC)C(=O)c1cn(CCC#N)nc1-c1ccc(F)cc1	39.8µM*	-0.3%	-1.0%	-1.2%	?	-1.0%	3.1%
CC1COC(=O)O1 (centres undefined)	-7.9%	1.7%	48.6%	/	1.3%	/	/
CCC(C)NC(=O)c1ccccc1NC(=O)c1ccc(CSc2ccc(C)cc2)cc1 (centres undefined)	5.01µM*	-3.6%	?	-12.6%	7.8%	-20.4%	-16.3%	RECQ1 inh conf=-7.9%[114 µM];RECQ1 ADP FP=5.1%[91.9 µM]
Oc1ccc(N2CCN(c3nc(-c4cccs4)nc4ccccc34)CC2)cc1	?	-5.8%	0.4%	-14.9%	19.5%	-6.1%	?
COC(=O)C1=C(C(=O)OC)[C@@H]2N(Cc3ccccc3)c3ccccc3[C@@]23C[C@@H](C(=O)OC)N(S(=O)(=O)c2ccc(OC)cc2)C3=N1	-3.6%[11.5 µM]	-2.5%[12.4 µM]	/	/	-3.8%[12.4 µM]	/	/
CCNc1ncc2nc(-c3ccc(Cl)cc3)c(=O)n(C3CC3)c2n1	-6.7%	-3.1%	?	/	-1.9%	/	/
SMILES	RECQ1 inh-1	BLM helicase inh	KAT2A inh	WRN inhibitor	APE1 inh	ERG-DNA inh	RECQ1 inh-2	others
Nc1[nH]n2c(=O)cc(-c3ccccc3)nc2c1N=Nc1ccccc1	-6.3%	-4.5%	-9.4%	-19.0%	1.7%	-5.3%	/
COc1cc2ccccc2cc1C(=O)NC(=S)Nc1cccc(C(=O)O)c1	?	?	-1.8%	?	?	3.0%	25.1µM*
CN1CCO/C1=C(\C(Cl)=C(Cl)Cl)[N+](=O)[O-]	-5.9%	-0.6%	-6.8%	-11.8%	-2.8%	6.4%	/
c1csc(CNc2ccc(N3CCOCC3)cc2)c1	/	/	/	/	33.0%	/	/
COc1ccc(NS(=O)(=O)c2cccc(NC(=O)c3ccc(S(=O)(=O)N4CCCCCC4)cc3)c2)cc1	-14.3%	-3.4%	-5.4%	1.5%	-4.1%	-4.1%	/	RECQ1 inh conf=-2.5%;RECQ1 ADP FP=4.3%
Cc1cc(/C=N/Nc2ccc([N+](=O)[O-])cn2)c(C)n1-c1ccc(C(=O)O)cc1	17.8µM*	?	?	50.1µM*	?	7.8%	/	RECQ1 inh conf=?
N#Cc1ccc(-c2cccs2)nc1SCc1ccc(Cl)cc1Cl	/	-8.5%	-3.6%	/	/	4.8%	/
C=CC1=C2C=C(C3CC3)N(CCN3CCOCC3)C=C2C(=O)C(C)(OC(=O)c2ccco2)C1=O (centres undefined)	-4.2%[11.5 µM]	-15.1%[12.4 µM]	/	/	3.3%[12.4 µM]	/	/
Cc1ccc(C(=O)CCS(=O)(=O)c2ccc(Br)cc2)cc1	/	1.1%	?	-1.1%	0.1%	1.4%	/
O=C1c2ccccc2NC(c2ccc(-c3ccc(-c4ccccc4)cc3)o2)N1O (centres undefined)	/	/	/	/	15.1%	/	/
